Measured values taken from PubChem BioAssay (NCATS).
Results filed as inconclusive are left out. Entries that show only a call come without a potency. Activity calls are given as the source filed them. Calls come from the whole dose curve; as a rule, active = well fitted curve in the direction sought with a large enough effect; inconclusive = small, poorly fitted or top-dose-only effect, or another doubt; inactive = no such curve, though single readings can be large; an effect the other way counts as inactive or inconclusive.

How the values were obtained:
[1] = S16 Schwann cell viability assay (CellTiter-Glo assay) (AID 624031);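 note: native untransfected S16 rat Schwann cells; cellular ATP luminescence as a viability measure; nearly all actives have a fitted effect of over 70% in size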
Outline: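 Parental S16 cells, 24 h compound, 37 °C. ATP-luminescence viability; DMSO = 0% activity, empty wells as reference; curves classified by fit quality and efficacy.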

[2] = S16 Schwann cell PMP22 intronic element firefly luciferase assay (AID 624032); note: nearly all actives have a fitted effect of over 30% in size
Outline: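 Luciferase reporter of PMP22 intronic-element expression in stably transfected S16 rat Schwann cells, read by ONE-Glo luminescence after 24 h compound exposure at 37 C. Activity scaled between DMSO (0%) and positive-control PTC124; concentration-effect curves quality-classified.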

3D7 = assay: qHTS profiling for inhibitors of Plasmodium falciparum proliferation (AID 504749); note: nearly all actives have a fitted effect of over 60% in size; note: potency is the fitted concentration of half-maximal effect; conditions: P. falciparum in erythrocytes, SYBR Green DNA, 72 h; series mostly up to 28.7 µM
Outline: (§1)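 Infected RBCs, 0.3% parasitemia/2.5% Hct final; cpd 72 h, 37 C, 5% CO2; lysis buffer with saponin/triton/SYBR Green I, o/n RT dark; FI 485/535; norm. to artemisinin (0.29 uM) and DMSO.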

CP185 = assay: as above; conditions: P. falciparum in erythrocytes, SYBR Green DNA, 72 h; series mostly up to 28.7 µM
Outline: as §1

CP217 = assay: as above; conditions: P. falciparum in erythrocytes, SYBR Green DNA, 72 h; series mostly up to 28.7 µM
Outline: as §1

CP238 = assay: as above; conditions: P. falciparum in erythrocytes, SYBR Green DNA, 72 h; series mostly up to 28.7 µM
Outline: as §1

CP250 = assay: as above; conditions: P. falciparum in erythrocytes, SYBR Green DNA, 72 h; series mostly up to 12.8 µM
Outline: as §1

CP252 = assay: as above; conditions: P. falciparum in erythrocytes, SYBR Green DNA, 72 h; series mostly up to 12.8 µM
Outline: as §1

CP256 = assay: as above; conditions: P. falciparum in erythrocytes, SYBR Green DNA, 72 h; series mostly up to 28.7 µM
Outline: as §1

CP262 = assay: as above; conditions: P. falciparum in erythrocytes, SYBR Green DNA, 72 h; series mostly up to 28.7 µM
Outline: as §1

CP269 = assay: as above; conditions: P. falciparum in erythrocytes, SYBR Green DNA, 72 h; series mostly up to 28.7 µM
Outline: as §1

CP286 = assay: as above; conditions: P. falciparum in erythrocytes, SYBR Green DNA, 72 h; series mostly up to 28.7 µM
Outline: as §1

CP305 = assay: as above; conditions: P. falciparum in erythrocytes, SYBR Green DNA, 72 h; series mostly up to 28.7 µM
Outline: as §1

DIV30 = assay: as above; conditions: P. falciparum in erythrocytes, SYBR Green DNA, 72 h; series mostly up to 28.7 µM
Outline: as §1

ECU = assay: as above; conditions: P. falciparum in erythrocytes, SYBR Green DNA, 72 h; series mostly up to 28.7 µM
Outline: as §1

HB3 = assay: as above; conditions: P. falciparum in erythrocytes, SYBR Green DNA, 72 h; series mostly up to 28.7 µM
Outline: as §1

JCK = assay: as above; conditions: P. falciparum in erythrocytes, SYBR Green DNA, 72 h; series mostly up to 28.7 µM
Outline: as §1

N140 = assay: as above; conditions: P. falciparum in erythrocytes, SYBR Green DNA, 72 h; series mostly up to 28.7 µM
Outline: as §1

TAB109 = assay: as above; conditions: P. falciparum in erythrocytes, SYBR Green DNA, 72 h; series mostly up to 12.8 µM
Outline: as §1

CP201 = assay: as above; conditions: P. falciparum in erythrocytes, SYBR Green DNA, 72 h; series mostly up to 28.7 µM
Outline: as §1

SMILES	Potency [1]	Potency [2]	Potency (3D7)	Potency (CP185)	Potency (CP217)	Potency (CP238)	Potency (CP250)	Potency (CP252)	Potency (CP256)	Potency (CP262)	Potency (CP269)	Potency (CP286)	Potency (CP305)	Potency (DIV30)	Potency (ECU)	Potency (HB3)	Potency (JCK)	Potency (N140)	Potency (TAB109)	Potency (CP201)
C[N+]1([O-])[C@@H]2CC[C@H]1CC(OC(=O)[C@@H](CO)c1ccccc1)C2 (some centres undefined)	inactive	inactive	inactive	inactive	inactive	inactive	inactive	inactive	inactive	inactive	inactive	inactive	inactive	inactive	inactive	inactive	inactive	inactive	inactive	–
CC1=C2[C@@H]3OC(=O)[C@@H](C)[C@@H]3CC[C@]2(C)C=CC1=O	inactive	inactive	inactive	–	–	–	–	–	–	inactive	inactive	inactive	inactive	inactive	inactive	inactive	inactive	–	–	inactive
C[C@H](N)[C@@H](O)c1ccccc1	inactive	inactive	inactive	inactive	inactive	inactive	inactive	inactive	inactive	inactive	inactive	inactive	inactive	inactive	inactive	inactive	inactive	inactive	inactive	inactive
CCN[C@]1(c2cccs2)CCCCC1=O	inactive	inactive	inactive	inactive	inactive	inactive	inactive	inactive	inactive	inactive	inactive	inactive	inactive	inactive	inactive	inactive	inactive	inactive	inactive	inactive
CN(C)[C@@H]1C(=O)C(C(N)=O)=C(O)[C@]2(O)C(=O)C3=C(O)c4c(O)ccc(Cl)c4[C@](C)(O)[C@H]3C[C@@H]12	inactive	inactive	inactive	inactive	inactive	inactive	inactive	inactive	inactive	inactive	inactive	inactive	inactive	inactive	inactive	inactive	inactive	inactive	inactive	inactive
CC[C@]1(c2cccc(O)c2)CCCCN(C)C1	inactive	inactive	inactive	–	inactive	–	inactive	inactive	inactive	inactive	–	inactive	–	–	inactive	inactive	inactive	3.98 µM (active)	inactive	inactive
N[C@H]1C[C@H]1c1ccccc1	inactive	inactive	inactive	inactive	inactive	inactive	inactive	inactive	inactive	inactive	inactive	inactive	inactive	inactive	inactive	inactive	inactive	inactive	inactive	inactive
CC(C)N(CC[C@@](C(N)=O)(c1ccccc1)c1ccccn1)C(C)C	inactive	inactive	inactive	inactive	inactive	inactive	inactive	inactive	inactive	inactive	inactive	inactive	inactive	inactive	inactive	inactive	inactive	inactive	inactive	inactive
O=c1ccc2cc(O[C@H]3O[C@@H](CO)[C@@H](O)[C@@H](O)[C@@H]3O)c(O)cc2o1	inactive	inactive	–	inactive	inactive	inactive	inactive	inactive	inactive	inactive	inactive	inactive	inactive	inactive	inactive	inactive	inactive	inactive	inactive	inactive
COc1cc(N)c(Cl)cc1C(=O)N[C@@H]1CN2CCC1CC2	inactive	inactive	inactive	inactive	inactive	inactive	inactive	inactive	inactive	inactive	inactive	inactive	inactive	inactive	inactive	inactive	inactive	inactive	inactive	inactive
C[C@@H]1O[C@H](O[C@@H]2C=C3CC[C@H]4[C@@H](CC[C@]5(C)[C@@H](c6ccc(=O)oc6)CC[C@]45O)[C@@]3(C)CC2)[C@@H](O)[C@H](O)[C@@H]1O	inactive	–	inactive	inactive	inactive	inactive	inactive	inactive	inactive	–	inactive	inactive	inactive	inactive	inactive	inactive	inactive	inactive	inactive	inactive
CN[C@@H](C)[C@H]1CC[C@@H](N)[C@@H](O[C@@H]2[C@@H](O)[C@@H](O[C@H]3OC[C@@](C)(O)[C@@H](NC)[C@@H]3O)[C@H](N)C[C@@H]2N)O1 (tested in a mixture with another compound)	inactive	inactive	inactive	inactive	inactive	inactive	inactive	inactive	inactive	inactive	inactive	inactive	inactive	inactive	inactive	inactive	inactive	inactive	inactive	inactive
Clc1ccc([C@@H](OCCN2CCCCC2)c2ccccc2)cc1	–	inactive	inactive	inactive	inactive	inactive	inactive	inactive	inactive	inactive	–	3.55 µM (active)	–	–	–	7.94 µM (active)	–	3.98 µM (active)	–	inactive
ClC1=C(Cl)C2(Cl)C3C4CC(C5OC45)C3C1(Cl)C2(Cl)Cl (centres undefined)	inactive	inactive	inactive	inactive	inactive	inactive	inactive	inactive	inactive	–	inactive	–	inactive	inactive	inactive	inactive	inactive	inactive	inactive	inactive
